MARV entry inh – blocks Marburg virus binding to or entry into cells. Potency, µM (doses to about 37.8 µM), inactives show top-dose activity change, negative = inhibition, actives largely listed as inhibitors. 1.8% of 300,000 active. Marburg virus pseudotyped entry inhibition, cell reporter; calls by dose curve; tested in HEK293 cells; also: potency is read from the fitted curve at half-maximal effect
Vaccinia Venus – vaccinia inhibition (Venus reporter); Vaccinia virus Venus reporter expression, fluorescence; Potency, µM (titrated, usually from 36.5 µM), for inactives: at the highest dose activity change, negative = inhibition, actives largely listed as inhibitors; 0.46% of 330,000 active; AID 720580; calls by dose curve; tested in A549 cells; also: potency is read from the fitted curve at half-maximal effect; nearly all actives have a fitted effect of over 30% in size
HCV inh – blocks hepatitis C virus | Huh7.5.1 HCVcc-Cre infection, luciferase reporter, 44 h | 3.4% of 340,000 active | Potency, µM (doses to about 41.8 µM), without a hit: top-dose activity change, negative = inhibition, hits mostly inhibitors; active = well fitted inhibition curve with a large enough effect; inconclusive = small, poorly fitted or top-dose-only effect, or another doubt; inactive = no such curve, though single readings can be large or run the other way; also: potency is read from the fitted curve at half-maximal effect
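Cells seeded at 1,000/well and cultured 4 h, then compounds added followed by HCVcc-Cre virus (~0.5 moi). After 44 h further culture, luciferase substrate was added, plates held 15 min at room temperature, and luminescence read for 15 sec.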
LASV entry inh – inhibitors of Lassa virus binding or cell entry; Lassa virus pseudotype entry inhibition, cell reporter; Potency, µM (series often up to 37.9 µM), for the others: at the highest dose activity change, negative = inhibition, hits mostly inhibitors; 1.2% of 300,000 active; calls by dose curve; tested in HEK293 cells; also: potency is read from the fitted curve at half-maximal effect; nearly all actives have a fitted effect of over 50% in size
Vaccinia mCherry – inhibitors of vaccinia virus infection (mCherry reporter signal) | Vaccinia virus mCherry reporter infection, fluorescence | Potency, µM (highest dose often 36.5 µM), for the others: at the highest dose activity change, negative = inhibition, most hits filed as inhibitors | 0.63% of 310,000 active | AID 720579; calls by dose curve; tested in A549 cells; also: potency is read from the fitted curve at half-maximal effect; nearly all actives have a fitted effect of over 35% in size
HCMV antiviral – blocks human cytomegalovirus replication; HFF cells, HCMV-luciferase reporter, 72 h; stronger effect = lower value; activity change, negative = inhibition, % at 57.5 µM; AID 1259415; 4.5% of 410,000 active; in the data active = activity change below about -60%; inconclusive = no clear call, values can overlap the other calls; inactive = above about -39%
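Steps: HFFs plated, 16 h 37C; compounds added; HCMV-luciferase added to MOI 1 PFU/cell; 72 h 37C; OneGlo reagent, 5 min room temperature; luminescence read, normalized to controls.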
* = called active by the depositor; i = inactive; ? = inconclusive; . = not tested or not shown; ! = not active in a repeat; [ ] = dose if it differs, or a comment. Hits are enriched below; roughly 7.8% of the tested compounds scored in any of these assays. % is scaled to controls: 0 for no effect and ±100 for the full control effect.

SMILES	MARV entry inh	Vaccinia Venus	HCV inh	LASV entry inh	Vaccinia mCherry	HCMV antiviral
Cc1ccc(-n2nc3c(=O)n(CCCC(=O)NCc4ccc(Cl)cc4)nc(C)c3c2C)cc1	.	.	26%	.	.	-23
COc1ccc(-c2noc(C3CCCN(C(=O)c4ccccc4OC)C3)n2)cc1 (stereo not given)	?	-23%	?	-24%[46.1 µM]	i	-84*
CC(C)(C)C1CCc2nc(NC(=O)c3ccc([N+](=O)[O-])cc3)sc2C1 (stereo not given)	2%[46.1 µM]	-2%	.	9%[46.1 µM]	-16%	-74*
CCOC(=O)CNC(=O)c1cc2c(=O)n(CC)c3ccccc3c2s1	-3%[46.1 µM]	-10%	.	23%[46.1 µM]	7%	9
O=C(NC1CCCCC1)[C@@H]1CC=C[C@@H]2CCN(Cc3ccc(Cl)c(Cl)c3)C(=O)[C@@H]21	.	-5%	.	.	-9%	.
CCCOc1ccc(C(=O)Nc2cc3nn(-c4ccc(CC)cc4)nc3cc2C)cc1	-22%[46.1 µM]	-20%	.	18%[46.1 µM]	-23%	4
O=C(NCCCN1CCOCC1)c1ccc2c(c1)N(Cc1ccccc1)C(=O)c1ccccc1S2	.	-3%	10%	2%[46.1 µM]	-5%	0
Cc1cc(C)nc(NC(=NCCc2c[nH]c3ccccc23)NC(=O)Nc2ccc(Cl)cc2)n1	?	?	11µM*	-2%	?	?
CCOc1ccc(C(C)(C)COCc2cccc(Oc3ccccc3)c2)cc1	.	.	.	.	.	-8
COc1ccc2c(c1)c1nnc(SC(C)C)nc1n2C	.	-8%	.	.	-9%	.
CCOC(=O)c1[nH]c(C)c(C(=O)OCc2ccccc2F)c1C	?	?	3.2µM*	5.6µM*	?	-19
CCc1ccc(CSc2nc(-c3ccccc3OC)nc3c2Cc2c(CO)cnc(C)c2O3)cc1	.	?	.	0%[46.1 µM]	?	30
O=C(NCCN1CCOCC1)c1cc(Sc2ccc(F)cc2F)nc2ccccc12	-2%[46.1 µM]	2%	-8%	?	5%	-19
COc1ccc(C2C(C#N)=C(N)N(c3sc4c(c3C#N)CCCC4)C3=C2C(=O)CC(C)(C)C3)cc1 (stereo not given)	?	.	7.9µM*	?	.	.
O=C(CSc1nc(Nc2ccc(F)cc2)c2ccccc2n1)c1ccc(F)cc1	.	-13%	.	-31%[46.1 µM]	-10%	30
COc1cc(C(=O)NCc2cccnc2)ccc1OCC(=O)Nc1cccc(C(F)(F)F)c1	?	-26%	?	?	-24%	-73*
CCC(=O)N=c1sc2cc(F)cc(F)c2n1C	.	-2%	-20%	.	i	-62*
Cc1ccccc1OCC(O)Cn1c(=N)n(Cc2ccccc2)c2ccccc21 (stereo not given)	?	11µM*	?	?	10µM*	-74*
COc1cc(NC(=S)NC(=O)c2ccccc2C)ccc1NC(=O)c1cccs1	-17%	-25%	2µM*	0%	?	-1
CCOC(=O)CN1C(=O)[C@@]2(CC(C)=CC[C@@H](COc3ccccc3)O2)c2c(Br)cccc21	-35%[14.2 µM]	.	.	.	.	.
COCC1CCN(C(=O)c2cc(COc3ccc4c(c3)CCCC4)on2)C1 (stereo not given)	21%	-15%	?	?	-1%	28
COC(=O)Cc1[nH]nc2c1C1(C(=O)N(Cc3ccccc3)c3ccccc31)C(C#N)=C(N)O2 (stereo not given)	1%	.	6%	-22%	.	33
COc1ccc(C2=NNC(=Nc3cc(S(=O)(=O)N(C)C)ccc3C)SC2)c(OC)c1	.	.	13µM*	.	.	-98*
Nc1ccc2[nH]ncc2c1	15%	-13%	-11%[8.37 µM]	-6%	i	-61*
COc1cc(NC(=O)c2cc(-c3ccccc3Cl)on2)cc(OC)c1OC	?	?	1.1µM*	-19%	i	-21
O=C(NCc1cccnc1)c1cccc(S(=O)(=O)N2CCCCC2)c1	-7%	-16%	-16%	10%	-6%	-81*
COc1ccccc1N1CCN(S(=O)(=O)c2cc(C(=O)Nc3ccc(Oc4ccccc4)cc3)ccc2F)CC1	.	-24%	.	?	-3%	-67*
O=C(Nc1cc(-c2nc3ccccc3o2)ccc1Cl)c1cccc2c(Cl)cccc12	9%[46.1 µM]	-5%	.	1%[46.1 µM]	-5%	22
COc1ccc(-c2cc(C(F)(F)F)n3nc(C(=O)Nc4ccccc4SC)cc3n2)cc1OC	3%[46.1 µM]	-3%	.	-3%[46.1 µM]	-3%	0
CCn1c2ccccc2c2c3ncc4cccn4c3ccc21	13%[46.1 µM]	-11%	11µM*	2%[46.1 µM]	-29%	192

Compound activity: PubChem BioAssay, National Center for Advancing Translational Sciences (NCATS)
